This is a sample that favours compounds with a hit; in the whole collection about 5.2% have one here.
Sfp inh – qHTS Assay for Inhibitors of Bacillus subtilis Sfp phosphopantetheinyl transferase (PPTase). 4'-phosphopantetheinyl transferase ffp (Bacillus subtilis), Q9F4F7. Biochemical Sfp PPTase activity, qHTS. Potency, µM, without a hit: largest response in the series, negative = inhibition, hits mostly inhibitors. 310,000 tested, 3.5% active. AID 1490, 2009;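 also: the enzyme is Sfp with the accession as filed and its product quenches rhodamine fluorescence; 0% = enzyme reaction without inhibitor and -100% = no enzyme wells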
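Sfp 15 nM + cpd, 15 min RT; start w/ rhodamine-CoA 5 uM, BHQ-2-YbbR 12.5 uM (final); 50 mM Hepes pH 7.6, 10 mM MgCl2, 0.01% NP-40, 0.01% BSA; read 525/598 nm at 0 and 30 min.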
rTrxR1 inhibitor – qHTS Assay for Inhibitors of Mammalian Selenoprotein Thioredoxin Reductase 1 (TrxR1): qHTS; Thioredoxin reductase 1, cytoplasmic (Rattus norvegicus), O89049; AID 588453, 2011; Potency, µM (doses to about 114 µM), without a hit: at the top dose activity change, negative = inhibition, actives largely listed as inhibitors; recombinant rTrxR1, NADPH fluorescence consumption, selenite substrate; 390,000 tested, 1% active; also: nearly all actives have a fitted effect of over 65% in size
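Rat TrxR1 (90 nM in the dispensed reagent) was pre-reduced with 400 uM NADPH for 5 min at room temperature, then incubated with compound for 15 min. After 400 uM selenite was added, NADPH fluorescence (Ex 340/Em 450 nm) was followed for 8 min.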
IDH1 R132H inh – qHTS for Inhibitors of mutant isocitrate dehydrogenase 1 (IDH1): qHTS | AID 602179, 2012 | IDH1-R132H enzyme, NADPH consumption, diaphorase/resazurin fluorescence | Isocitrate dehydrogenase [NADP] cytoplasmic (Homo sapiens), O75874 | 390,000 tested, 0.093% active | Potency, µM (highest dose often 76.6 µM), for inactives: at the highest dose activity change, negative = inhibition, hits mostly inhibitors; also: nearly all actives have a fitted effect of over 65% in size
Target sequence (O75874 whole entry R132H, stated change not applied): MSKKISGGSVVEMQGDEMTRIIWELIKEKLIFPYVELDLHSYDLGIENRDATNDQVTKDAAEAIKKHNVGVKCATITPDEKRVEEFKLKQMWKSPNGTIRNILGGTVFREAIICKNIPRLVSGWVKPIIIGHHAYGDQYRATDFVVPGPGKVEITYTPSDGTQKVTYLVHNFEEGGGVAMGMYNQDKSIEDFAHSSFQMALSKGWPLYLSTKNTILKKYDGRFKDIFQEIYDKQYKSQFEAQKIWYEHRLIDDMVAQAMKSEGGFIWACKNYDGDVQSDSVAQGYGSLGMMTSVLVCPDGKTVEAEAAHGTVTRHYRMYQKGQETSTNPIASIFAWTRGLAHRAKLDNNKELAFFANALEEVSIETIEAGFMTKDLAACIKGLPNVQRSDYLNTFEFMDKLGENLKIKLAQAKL
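IDH1-R132H (0.5 ug/mL dispensed) in pH 7.5 Tris buffer was preincubated 30 min with compound, then given a substrate mix of 0.016 mM NADPH and 2 mM alpha-KG for 80 min at room temperature; remaining NADPH was read by diaphorase/resazurin fluorescence.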
TrxR1 substrate – qHTS Assay for Substrates of Mammalian Selenoprotein Thioredoxin Reductase 1 (TrxR1): qHTS | 390,000 tested, 0.01% active | Potency, µM (highest dose often 114 µM), inactives show top-dose activity change, negative = substrate turnover | Thioredoxin reductase 1, cytoplasmic (Rattus norvegicus), O89049 | purified TrxR1 substrate turnover, NADPH consumption readout; also: nearly all actives have a fitted effect of over 50% in size
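Rat TrxR1, dispensed at 90 nM, was prereduced with 400 uM NADPH (final) for 5 min at ~22 deg C, then incubated with compound 15 min before 400 uM selenite. A first-read NADPH fluorescence drop versus no-compound background flagged substrates.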
PLK1 PBD block – qHTS for Inhibitors of PLK1-PDB (polo-like kinase 1 - polo-box domain): Primary Screen; Serine/threonine-protein kinase PLK1 (Homo sapiens), P53350; Plk1 PBD binding of FITC phosphopeptide, fluorescence polarization; 360,000 tested, 2.8% active; AID 720504, 2013; Potency, µM, inactives show max response, negative = inhibition, actives largely listed as inhibitors; also: series mostly up to about 57 µM; nearly all actives have a fitted effect of over 65% in size
VDR inhibitor – Inhibitors of the vitamin D receptor (VDR): qHTS; VDR-SRC2-3 peptide fluorescence polarization, 2 h; 400,000 tested, 0.93% active; Vitamin D3 receptor (Homo sapiens), P11473; Potency, µM, without a hit: max response, negative = inhibition, hits mostly inhibitors; AID 504847, 2011
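Fluorescence polarization assay measuring small-molecule disruption of VDR binding to the coregulator peptide SRC2-3. Compounds were pin-transferred (23 nl) into the reagent mix and incubated 2 h at room temperature before reading.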
An asterisk follows results filed as active; u = inconclusive; x = no result given; [ ] = remark or other dose. Calls follow the shape of the dose curve; as a rule, active = well fitted curve in the direction sought with a large enough effect; inconclusive = small, poorly fitted or top-dose-only effect, or another doubt; inactive = no such curve, though single readings can be large; an effect the other way counts as inactive or inconclusive. Unless noted, % is scaled to controls: 0 for no effect and ±100 for the full control effect; potency is read from the fitted curve at half-maximal effect.

SMILES	Sfp inh	rTrxR1 inhibitor	IDH1 R132H inh	TrxR1 substrate	PLK1 PBD block	VDR inhibitor
ClCC(CNCc1ccccc1)c1ccccc1 (stereo not drawn)	x	-3.7%	-2.7%	-8.1%	-19.4%	-0.6%
CN(C)c1ccc(CN(Cc2ccco2)C(=O)c2ccco2)cc1	-13.2%	3.8%[57.1 µM]	-2.2%	2.0%[57.1 µM]	23.8µM*	-17.6%
Cc1cccc(C)c1-n1cccc1/C=C1\SC(=S)N(c2cccc(C(=O)O)c2)C1=O	39.8µM*	13.1%[57.1 µM]	0.8%	-17.6%[57.1 µM]	u	u
Cc1ccc(S(=O)(=O)N(C)C)cc1NC(=O)COC(=O)Cc1ccc(Br)cc1	5.5%	10.1%[57.1 µM]	-3.9%	3.3%[57.1 µM]	18.9µM*	u
CSCCC(C(=O)NCc1cccs1)N1C(=O)c2ccccc2C1=O (stereo not drawn)	5.1%	-14.1%	1.3%	2.6%	-4.9%	-5.2%
Cc1cc(/C=C/c2ccccc2)nc2ccccc12	x	3.0%	x	4.7%	x	x
CN1CCN(c2ncc3nc(-c4ccc(F)cc4)c(=O)n(C4CC4)c3n2)CC1	-7.7%	x	x	x	x	-24.4%
CCCCNC(=O)C(NC(=O)c1ccc2ccccc2c1)C(=O)c1ccccc1 (stereo not drawn)	x	x	x	x	-2.9%	x
Fc1ccccc1Nc1nc(N2CCOCC2)nc(N2CCOCC2)n1	12.5%	17.7%	-1.1%	-2.3%	0.4%	11.6%
COc1ccc(-n2c(CNC(=O)COc3ccccc3)n[nH]c2=S)cc1	5.8%	-2.5%	0.1%	2.8%	-1.4%	0.2%
C=Cc1ccc(Cn2ccn(-c3ccc(F)c(F)c3)c(=O)c2=O)cc1	x	12.1%	10.7%	-0.6%	x	13.5%
Cc1ccccc1-c1cc2nc(NCc3cccnc3)n(C)c(=O)c2s1	x	x	x	x	-8.8%	x
CCOC(=O)C1=C(N)OC2=C(C(=O)CC(C)(C)C2)C1c1ccoc1 (stereo not drawn)	0.8%	-20.0%	-2.3%	-2.1%	21.2µM*	-0.6%
CN(C)c1ccc(/C=C/N2C=CCc3c2ccc2ccccc32)cc1	x	-9.8%	x	2.7%	x	x
Cc1cc(N2CCN(c3cccc(C)c3C)CC2)n2nc(C)c(-c3ccc(Cl)cc3)c2n1	x	-9.1%	5.2%	19.3%	x	3.3%
Cc1ccc(OCCCN2C(=O)C(=O)c3cccc(C)c32)cc1	u	-17.9%	5.3%	-5.8%	u	u
CCC(=O)NC(c1ccc(C)cc1)c1ccc2cccnc2c1O (stereo not drawn)	18.1%	9.8%	-10.8%	-2.3%	6.4%	13.8%
N#CC1=C(N)NC(=S)C(C(N)=O)C1c1ccccc1F (stereo not drawn)	0.708µM*	u	12.6%	0.4%	18.9µM*	4.47µM*
N#CC1=C(N)NC(=S)C(C(N)=O)C1c1ccc(Cl)cc1Cl (stereo not drawn)	8.91µM*	-50.0%	5.7%	-16.7%	18.9µM*	22.4µM*
O=C(N/N=C/c1ccc(-c2ccccc2C(=O)O)o1)c1cccs1	50.1µM*	u	10.5%	-15.9%	u	-3.3%
CCC(C)NC(=O)C1CCC(CNS(=O)(=O)c2ccc3c(c2)N(C(C)=O)CCO3)CC1 (stereo not drawn)	30.9%	18.2%	-6.5%	4.2%	26.7µM*	-29.8%
CC(/C=C1\N=C(SCc2ccccc2Cl)SC1=O)=C\c1ccccc1	-4.4%	u	-5.8%	-2.8%	26.7µM*	-10.1%
O=C(O)c1ccc2cccnc2c1O	20µM*	2.0%	30.9%	-1.4%	-13.8%	14.5%
CN(C(=O)COC(=O)CSc1ccc([N+](=O)[O-])cc1)C1CCS(=O)(=O)C1 (stereo not drawn)	x	-9.4%[57.1 µM]	-5.8%	-5.0%[57.1 µM]	-11.8%	5.8%
O=C(/C=C/c1ccccc1)NC(NC(=S)Nc1cccc(Cl)c1)C(Cl)(Cl)Cl (stereo not drawn)	11.0%	1.2%	-3.9%	0.4%	-28.8%	11.0%
SMILES	Sfp inh	rTrxR1 inhibitor	IDH1 R132H inh	TrxR1 substrate	PLK1 PBD block	VDR inhibitor
O=C(c1ccco1)N(Cc1ccc(Cl)cc1)Cc1ccco1	0.9%	13.6%	11.8%	0.8%	-0.1%	5.6%
Cc1ccc(-c2nn(CC(=O)NC3CCCCC3)c3c2cnc2ccccc23)cc1	x	16.1%[57.1 µM]	-8.6%	-4.2%[57.1 µM]	x	4.0%
CC(C)(C)C1CC=C2C(C#N)=C(N)C(C#N)(C#N)C(c3cccs3)C2C1 (stereo not drawn)	-12.5%	x	x	x	x	x
CCCCCc1cc(=O)oc2c(C(CCN3CCCC(C)C3)c3ccc(OC)cc3)c(OC)cc(OC)c12 (stereo not drawn)	25.1µM*	14.0%	6.9%	10.1%	5.2%	2.2%
CCCCCN(C(=O)CCC(=O)OCC(=O)NCc1cccc(OC)c1)c1c(N)n(CCCC)c(=O)[nH]c1=O	1.8%	-9.2%	-3.3%	-5.1%	-0.1%	-8.0%
CCC(=O)Oc1c(Sc2ccc(C)cc2)c(C)nn1-c1ccccc1	x	31.6%	-1.7%	-3.2%	x	79.4µM*
O=S(=O)(Nc1ccc2nc(C(F)(F)F)[nH]c2c1)c1ccccc1	9.9%	15.6%	3.8%	18.8%	1.5%	2.8%
COc1cccc(OC)c1C(=O)Nc1nnc(-c2cccs2)s1	-27.8%	-21.9%[57.1 µM]	-2.9%	5.0%[11.4 µM]	16.8µM*	13.7%
Cc1cc(C)c2c(c1)[C@@H]1C=CC[C@@H]1[C@H](c1ccc(S(=O)(=O)N3CCOCC3)cc1)N2	10µM*	2.82µM*	-1.8%	-4.0%	u	u
O=C(O)CSc1nnnn1C1CCCCC1	9.4%	11.0%[57.1 µM]	3.8%	7.0%[57.1 µM]	15µM*	70.8µM*
COc1cccc2c1N(C)C(=O)CC21C=CC(=O)C=C1	-15.4%	-16.1%	x	5.8%	x	41.5%
O=C(OCCCN1C(=O)c2ccccc2C1=O)c1ccco1	17.2%	11.8%[57.1 µM]	0.3%	8.9%[57.1 µM]	26.7µM*	1.5%
O=[N+]([O-])c1cc2c(cc1CN1CCN(c3ccccc3F)CC1)OCO2	-8.0%	12.4%	0.4%	2.0%	-2.8%	-10.8%
FC(F)(F)c1ccnc(NCc2ccc(Cl)cc2)n1	11.5%	-1.4%	16.1%	-12.1%	-8.5%	-6.4%
